A selection: hits, their analogues and other compounds. The true share with any hit is near 3.3%.
VACV Venus inh = inhibitors of vaccinia virus (Venus reporter); AID 720580; Potency, µM (doses to about 36.5 µM), for inactives: top-dose activity change, negative = inhibition, actives largely listed as inhibitors; 330,000 compounds, 0.46% hits; Vaccinia virus Venus reporter expression, fluorescence; calls by dose curve; tested in A549 cells; also: nearly all actives have a fitted effect of over 30% in size
Vaccinia mCherry = inhibitors of vaccinia virus infection (mCherry reporter signal); Vaccinia virus mCherry reporter infection, fluorescence; Potency, µM (titrated, usually from 36.5 µM), inactives show top-dose activity change, negative = inhibition, hits mostly inhibitors; 310,000 compounds, 0.63% hits; AID 720579; calls by dose curve; tested in A549 cells; also: nearly all actives have a fitted effect of over 35% in size
HCV inh = HCV inhibition; 340,000 compounds, 3.4% hits; Potency, µM (doses to about 41.8 µM), for the others: top-dose activity change, negative = inhibition, most hits filed as inhibitors; Huh7.5.1 HCVcc-Cre infection, luciferase reporter, 44 h; AID 651820; active = well fitted inhibition curve with a large enough effect; inconclusive = small, poorly fitted or top-dose-only effect, or another doubt; inactive = no such curve, though single readings can be large or run the other way
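After 44 h co-culture of compound, cells and HCVcc-Cre (~0.5 moi), substrate is added for 15 min at room temperature and luciferase measured over 15 sec. Cells were seeded at 1,000/well and pre-cultured 4 h.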
Numbers without * were called inactive; i = inactive; ? = inconclusive; · = no result given; [ ] = another dose, or the depositor's remark. % is scaled to controls: 0 for no effect and ±100 for the full control effect; potency is read from the fitted curve at half-maximal effect.

SMILES	VACV Venus inh	Vaccinia mCherry	HCV inh
COc1ccc(NS(=O)(=O)c2cc([N+](=O)[O-])ccc2N/N=C\c2c(C)[nH]c3ccccc23)cc1	-5.9%	i	-14.6%
Cc1cc(C)c(O)c(-c2n[nH]c3c2C(c2cccc(O)c2)N(Cc2ccco2)C3=O)c1 (stereo not given)	?	10µM*	11.2µM*
CC1=C/C(=C\c2ccc(N(C)C)cc2)c2ccccc21	-16.0%	-20.8%	·
S=C(NCc1ccccc1)Nc1cccc2ccccc12	-11.0%	?	10µM*
O=C(CN1C(=O)COc2ccccc21)NCCN1CCC(Cc2ccccc2)CC1	-19.6%	-11.4%	22.4µM*
CC(C)(C)OC(=O)COc1cc(OCC(=O)OC(C)(C)C)c2c(=O)cc(-c3ccccc3)oc2c1	11.2µM*	?	10µM*
CCCNC(=O)[C@H]1O[C@@H]1C(=O)N[C@H](C(=O)N1CCC[C@H]1C(=O)OC)[C@@H](C)CC	-10.3%[60.7 µM]	-22.1%[60.7 µM]	·
COc1ccccc1CNC(=O)c1cnn2c(C)c(Cc3ccc(F)cc3)c(C)nc12	-10.0%	-22.3%	·
C[n+]1ccc(C(c2c[nH]c3ccccc23)c2cc[n+](C)c3ccccc23)c2ccccc21	i	231.4%	·
Cc1ccc(N2CCN(C(=O)c3ccccc3)CC2)c(C)c1	-20.5%	-15.4%	-8.5%
Cc1ccc(CNC(=O)c2cnn3c(C)c(Cc4c(F)cccc4Cl)c(C)nc23)cc1	-14.0%	-14.9%	·
CN(C)S(=O)(=O)c1cccc(NC(=O)CN2C(=O)NC(Cc3c[nH]c4ccccc34)C2=O)c1 (stereo not given)	-26.6%	?	1.58µM*
O=C(NCCN1Cc2ccccc2OC(c2ccsc2)C1)c1ccc2[nH]ccc2c1 (stereo not given)	1.4%	-15.1%	·
O=C1NC2C(=CC(O)C(O)C2O)c2cc3c(c(O)c21)OCO3 (stereo not given)	0.1µM*	8.91µM*	0.251µM*
CCOCCOC(=O)c1[nH]c2c(c1C)C(=O)CC(c1cc(OC)c(OC)c(OC)c1)C2 (stereo not given)	-15.4%	1.5%	5.01µM*
C=C1C=C(C)n2ncc(C(=O)Nc3cccc4cnccc34)c2N1	-9.5%	-2.7%	·
Cc1csc2ncnc(NNC(=O)c3ccc(Cl)cc3)c12	-5.3%	-27.8%	7.94µM*
Cc1c(C(=O)N2CCCC2)sc2ncnc(NCCc3ccccn3)c12	-7.9%	-12.6%	·
COc1cc(C#Cc2c(-c3cncn3C)n(C)c3ccc(Br)cc23)cc(OC)c1	?	-15.0%	1.12µM*
CCN(CC(=O)NCc1ccc(Cl)cc1)C(=O)CN1C(=O)NC(CC)(c2ccccc2)C1=O (stereo not given)	-10.1%	-28.4%	8.2%
COc1ccc(-c2noc(CCC(=O)NCCN3CCN(c4ccccc4F)CC3)n2)cc1	-25.3%	·	6.31µM*
CCOC(=O)c1c(NC(C)=O)sc2c1CCCNC2=O	-13.0%	·	-16.5%
COc1cccc(C(=O)NCC2CCCN2S(=O)(=O)c2ccccc2)c1 (stereo not given)	-2.4%	i	2.9%
COc1ccc(N2CCN(C(=O)CCC(=O)N3CCOc4ccc(C)cc43)CC2)cc1	-22.8%	-25.9%	-24.2%
CCOc1ccc(C(C(=O)NC2CCCC2)N(C(=O)c2snc(C(N)=O)c2N)c2cccc(O)c2)cc1 (stereo not given)	10.0%	-12.0%	12.6µM*
SMILES	VACV Venus inh	Vaccinia mCherry	HCV inh
CC(C(=O)NC(C)(C)C)n1c(C(c2ccccc2)c2ccccc2)nc2ccccc21 (stereo not given)	-26.8%	-30.5%	·
O=C(CSc1nc2ccccc2c(=O)n1CC1CCCO1)NCc1ccccc1 (stereo not given)	-5.2%	i	-13.3%
S=C(NCc1cccs1)Nc1cccc2ccccc12	-9.7%	-10.1%	-17.5%
COc1cc2c(cc1OC)C(C)N(C(=O)c1cc3ccccc3o1)CC2 (stereo not given)	·	·	10µM*
CCC1CCCCN1CC(=O)c1c(C)[nH]c2cc(C)ccc12 (stereo not given)	-5.9%	-17.0%	-4.5%
CN(C)CCN1CCN(C(c2cc3ccccc3o2)c2nnnn2C(C)(C)C)CC1 (stereo not given)	-8.1%	-13.1%	·
COc1ccc(-c2ccc(CNCCCSc3nnnn3C)o2)cc1Cl	-5.0%	1.4%	·
CC(=O)Nc1ccc(NC(=O)c2nc(S(=O)(=O)Cc3ccccc3)ncc2Cl)cc1	·	·	-19.7%
COc1ccc(/C=C/C(=O)Nc2ccc(S(=O)(=O)N3CCOCC3)cc2)c(OC)c1	·	·	10µM*
COc1cccc(/C=N/n2nnnc2N)c1OCC#N	-5.8%	-6.5%	-16.3%
COc1ccc(CCNC(=O)CS(=O)(=O)Cc2nc(-c3cccc(Cl)c3)oc2C)cc1OC	-12.0%	-10.7%	·
COc1ccc(S(=O)(=O)NC(=O)C2(C)CCN2C(=O)C2CCCCC2)cc1OC (stereo not given)	5.6%	16.4%	·
CCc1ccc2c(c1)cc(CN(C(=S)Nc1cccc(C)c1)C1CC1)c1nnnn12	-16.6%	i	-20.3%
CCCCCCn1c2c(c(=N)c3c1CCC3)CCC2	·	·	10µM*
COc1cc(C#Cc2c(-c3cncn3C)n(C)c3ccc(-c4ccc(OC)c(OC)c4)cc23)cc(OC)c1	-16.9%	-14.2%	?
COc1ccc(Nc2nc(N)c(C(=O)c3ccc(OC)cc3)s2)cc1	-25.1%	1.78µM*	?
CC1CCN(CCOCCOc2ccc(Cl)cc2Br)CC1	-22.3%	-21.5%	22.4µM*
O=C(NCCSc1ccc(Cl)cc1)c1ccc(CN2CCOCC2)cc1	-18.6%	-15.1%	?
O=C(CC1C(=O)N(c2ccccc2)C(=O)N1CCC1=CCCCC1)Nc1ccc(F)cc1 (stereo not given)	-8.3%	-4.6%	·
COc1cc(=O)n2c(c1C(=O)N(C)Cc1nonc1C)CCN(C(=O)c1cc(C)cc(C)c1)CC2	-16.0%	-8.0%	·
Cc1ccccc1C(=O)NC1(C(F)(F)F)N=C(c2ccccc2)N(Cc2ccccc2)C1=O (stereo not given)	-4.6%	-9.2%	·
COc1ccc(C2CC(c3ccc(Br)cc3)=NN2C(=O)CN2CCCC2)cc1 (stereo not given)	-9.6%[7.34 µM]	-8.2%[7.34 µM]	10µM*
COc1cc(C2c3cc4c(cc3CC3COC(=O)C32)OCO4)cc(OC)c1O (stereo not given)	?	-23.6%	?
CC(=O)Nc1cc(C(=O)N2CCN(C(=O)c3ccco3)CC2)cc2ncn(CCc3ccccn3)c12	-2.2%	-12.0%	·
CCOC(=O)c1c(NC(=O)COC(=O)Cc2n[nH]c(=O)c3ccccc23)sc(C(=O)N(C)C)c1C	-10.4%	i	?
SMILES	VACV Venus inh	Vaccinia mCherry	HCV inh
COc1ccc(-c2noc(CCC(=O)NCCc3cccc(C)c3)n2)cc1	·	·	8.91µM*
CCOC(=O)c1c(NC(=O)COc2ncnc3ccccc23)sc(C(C)=O)c1C	-19.9%	i	7.08µM*
COc1cccc(C(=O)Nc2cccc(-c3cn4ccsc4n3)c2)c1OC	-9.5%[7.34 µM]	-12.7%[7.34 µM]	·
Cc1ccc2[nH]c(O)c(N=NC(N)=S)c2c1	·	·	1.7%
COc1ccc(C(=O)Nc2nc3ccccc3[nH]2)cc1OC	·	·	-15.6%
CCN1CCn2c3c(c4cc(Cl)ccc42)CCCC31 (stereo not given)	-14.9%	-28.1%	?
COc1ccccc1N1CCN(C(=O)c2cc3c(s2)-c2ccccc2OC3)CC1	-1.0%	-26.9%	?
O=C(CN1C(=O)NC(Cc2c[nH]c3ccccc23)C1=O)Nc1cccc(S(=O)(=O)N2CCCCCC2)c1 (stereo not given)	?	?	10µM*
O=C(CP(=O)(c1ccccc1)c1ccccc1)N/N=C/c1cc(Br)cc(Br)c1O	-3.7%	-10.3%	?
